An excerpt weighted towards active compounds, which were near 2.4% of everything screened.
Pol beta inh – inhibitors of human DNA polymerase beta. Pol beta primer extension/strand displacement, fluorescence kinetic. AID 485314. actives 1.3% (n = 340,000). P06746. Potency, µM (top dose mostly 114 µM), for the others: top-dose activity change, negative = inhibition, usual class: inhibitors; further: on the % scale 0 is the no-effect control and ±100 the full control effect
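10 nM enzyme + cpd, 15 min RT; start with substrate 50 nM final; read 0 min and after 10 min RT. Corrected, normalized data; 4-parameter Hill curve fit.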
L3MBTL1 inh – inhibitors of human L3MBTL1; Q9Y468; actives 0.66% (n = 230,000); Potency, µM (titrated, usually from 57.1 µM), for inactives: at the highest dose activity, negative = inhibition, usual class: inhibitors; AlphaScreen L3MBTL1–H3K9me1 peptide binding; further: on the % scale 0 is the no-effect control and ±100 the full control effect; nearly all actives have a fitted effect of over 60% in size
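First, the protein-peptide complex forms for 30 min at room temperature (L3MBTL1 50 nM, biotinylated H3K9me1 peptide 75 nM). Next, compounds are pin-transferred and incubated 30 min. Finally, AlphaScreen beads are added and read after 30 min.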
POLH inh – blocks human DNA polymerase eta activity; Q9Y253; recombinant Pol eta, fluorescent DNA replication assay; Potency, µM (series often up to 114 µM), for the others: at the top dose activity change, negative = inhibition, usual class: inhibitors; actives 1.2% (n = 390,000); AID 588591; further: on the % scale 0 is the no-effect control and ±100 the full control effect
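Pol eta (10 nM) was preincubated with compounds for 15 min at room temperature, after which fluorescent replication substrate (50 nM final) was added to start the reaction. Fluorescence was read kinetically at 0 and 10 min.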
POLK inh – blocks human DNA polymerase kappa activity. Q9UBT6. purified Pol kappa, fluorescent DNA synthesis assay, 10 min. Potency, µM (top dose mostly 107 µM), inactives show top-dose activity, negative = inhibition, hits mostly inhibitors. actives 0.53% (n = 400,000). AID 588579; further: on the % scale 0 is the no-effect control and ±100 the full control effect
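First, compounds were pin-transferred onto 10 nM Pol kappa. After 15 min at room temperature, substrate was added to 50 nM final. Fluorescence was then measured kinetically at 0 and 10 min.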
POLI inh – DNA polymerase iota (human) inhibition; Potency, µM (top dose mostly 115 µM), without a hit: at the top dose activity, negative = inhibition, hits mostly inhibitors; AID 588590; Pol iota fluorescent replication assay, 10 min; actives 1% (n = 390,000); Q9UNA4
Target sequence (Q9UNA4 whole entry, looked up): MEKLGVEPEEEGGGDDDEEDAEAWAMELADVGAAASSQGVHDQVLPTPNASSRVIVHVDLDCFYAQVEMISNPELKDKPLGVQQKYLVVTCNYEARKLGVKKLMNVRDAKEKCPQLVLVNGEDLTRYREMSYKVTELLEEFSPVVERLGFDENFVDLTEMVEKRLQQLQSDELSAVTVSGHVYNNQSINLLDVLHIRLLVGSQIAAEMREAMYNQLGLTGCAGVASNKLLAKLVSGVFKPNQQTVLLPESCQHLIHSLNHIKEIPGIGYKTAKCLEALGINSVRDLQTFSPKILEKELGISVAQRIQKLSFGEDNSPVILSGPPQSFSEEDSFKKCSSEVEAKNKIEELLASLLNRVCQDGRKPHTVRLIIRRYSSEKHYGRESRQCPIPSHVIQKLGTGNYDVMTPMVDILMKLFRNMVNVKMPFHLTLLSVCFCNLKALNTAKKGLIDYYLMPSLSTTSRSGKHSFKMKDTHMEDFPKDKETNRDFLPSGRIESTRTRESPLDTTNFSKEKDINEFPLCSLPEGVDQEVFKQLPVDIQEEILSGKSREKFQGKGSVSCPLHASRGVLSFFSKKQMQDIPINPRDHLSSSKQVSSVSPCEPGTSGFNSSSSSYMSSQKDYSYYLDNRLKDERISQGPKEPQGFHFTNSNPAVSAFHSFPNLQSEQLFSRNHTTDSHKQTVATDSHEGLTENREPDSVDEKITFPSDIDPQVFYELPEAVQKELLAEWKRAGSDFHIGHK
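Pol iota at 10 nM preincubated 15 min with compounds at room temperature; reaction started with fluorescent substrate, 50 nM final. Fluorescence read kinetically at 0 and 10 min; buffer-only wells as negative control.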
Starred values were filed as active, the others as inactive; ? = inconclusive; / = no result given; ! = repeats disagree; [ ] = dose if it differs, or a comment. The call rests on the fitted dose curve; in most records, active means well fitted curve in the direction sought with a large enough effect; inconclusive means small, poorly fitted or top-dose-only effect, or another doubt; inactive means no such curve, though single readings can be large; an effect the other way counts as inactive or inconclusive. Potency means the concentration at half of the fitted maximal effect.

SMILES	Pol beta inh	L3MBTL1 inh	POLH inh	POLK inh	POLI inh
O=C(/C=C/c1ccco1)NCc1ccc2c(c1)OCO2	20µM*	-25.3%	-6.9%	-1.3%	5.9%
Cc1ccc(OCc2nn3c(-c4n[nH]c5c4CCC5)nnc3s2)cc1	14.1µM*	-11.7%	/	/	/
Cc1ccc(-c2nn(CCC(=O)O)cc2/C=C\C(=O)c2ccc(Br)cc2)cc1	-22.6%	-26.3%	79.4µM*	3.9%	39.8µM*
CC(NC(=O)CSc1nc2sc3c(c2c(=O)n1-c1ccccc1)CCCC3)c1ccccc1 (configuration not stated)	-1.7%	-2.4%	10.2%	-4.8%[60.1 µM]	-10.8%
CCNC(=O)/C=C/c1cccc(Br)c1	/	/	/	11.3%[19.4 µM]	/
Cc1ccc(NC(=O)c2cc(-c3ccco3)nc3ccccc23)cc1S(=O)(=O)N1CCOCC1	14.1µM*	-8.0%	?	-41.2%	15.8µM*
CCNc1ccc(Br)cc(C(=O)/C=C/c2c(Cl)cccc2Cl)c1=O	8.91µM*	8.91µM*	17.8µM*	?	4.47µM*
Cc1cccc(CN2CC34C=CC(CC3S2(=O)=O)O4)c1 (configuration not stated)	/	/	/	9.2%	8.6%
Cc1cnc(C=NNC(N)=S)c2cccc(N)c12	/	/	5.01µM*	?	2.24µM*
CCc1cc(C(=O)Cc2cnn(-c3ccccc3)c2)c(O)cc1O	12.0%	-14.3%	-6.7%	-4.2%	-7.9%
COc1ccc(-c2noc(CSc3nnc(C)n3-c3ccc(C)c(C)c3)n2)c(OC)c1	25.1%	/	-2.3%	3.0%	1.8%
Cc1ccc2c(c1)c(=O)c(C(=O)c1ccncc1)cn2CC(=O)Nc1c(C)cccc1C	-16.9%	/	-8.7%	-10.0%[60.1 µM]	10.4%
Cc1cc(C)cc(Nc2cc(C(=O)NC3CCC(C)CC3)c3ccccc3n2)c1 (configuration not stated)	-27.0%	/	89.1µM*	-26.7%	-8.2%
CCCCCCCCCC[n+]1ccc(/C=C/c2c(C)[nH]c3ccccc23)c2ccccc21	/	/	/	?	58.9%
O=C(CCNS(=O)(=O)c1ccc(Br)cc1)NC1CCCCC1	0.8%	/	-5.6%	-9.7%	-19.3%
C1=C/C(=C2/C=Cc3ccccc32)c2ccccc2N1	/	/	/	-6.5%	-4.5%
O=C(NCCc1ccccc1)/C(=C/c1ccco1)c1ccccc1	35.5µM*	-7.9%	?	-3.2%	-19.2%
O=C(O)COc1ccc(C(=O)c2cccs2)c(Cl)c1Cl	/	/	/	1.1%[19.4 µM]	/
COc1ccc(NC(=O)C2=CC(c3cccs3)=NS(=O)(=O)N2C)cc1	31.6µM*!	-6.0%	-3.7%	5.2%	18.5%
COc1ccc(OC)c(-c2csc(NC(=O)COC(=O)c3ccc(NC(=O)CC#N)cc3)n2)c1	/	?	20µM*	50.1µM*	28.2µM*
COc1ccc(Cn2c(C3CCCCC3)nc3c(c(=O)c4ccccc4n3C)c2=O)cc1	4.47µM*	-17.1%	?	-2.5%	18.3%
C[n+]1ccc(/C=C/c2ccc(C=S)cc2)c2ccccc21	/	/	/	-22.9%	89.1µM*
CC[C@H](C)[C@H](NC(=O)[C@H](CC(=O)O)NC(=O)[C@H](CC(C)C)NC(=O)[C@H](NC(C)=O)C(c1ccccc1)c1ccccc1)C(=O)N[C@H](C(=O)N[C@@H](Cc1c[nH]c2ccccc12)C(=O)O)[C@@H](C)CC	/	/	/	11.0%[60.1 µM]	/
CCOC(=O)c1c(C)sc(-c2c(-c3ccc4c(c3)OCCO4)[nH]c3c2c(=O)[nH]c(=O)n3C)c1O	?	/	?	-9.6%	-24.1%
COc1ccccc1-c1nn(CCC(=O)Nc2ccc(C)cc2)c2nc(C)cc(C)c12	-15.1%	/	-17.7%	-5.9%	6.6%
SMILES	Pol beta inh	L3MBTL1 inh	POLH inh	POLK inh	POLI inh
COc1ccc(C2=Nn3c(nnc3-c3ccccc3Cl)SC2)cc1OCC1CC1	/	-8.3%	-22.6%	39.8µM*	30.2%
COc1ccc(NC(=O)c2c(-c3ccc(C)cc3)nnc3ccccc23)c(OC)c1	-3.4%	/	1.5%	1.9%	6.1%
C=CCOc1ccc(/C=C2\SC(=S)N(NS(=O)(=O)c3ccc(C)cc3)C2=O)cc1	?	/	50.1µM*	-10.6%	?
N#Cc1c(N)n(-c2ccccc2N)c2nc3ccccc3nc12	2.1%	/	?	-4.2%	20.4%
Cc1ccsc1C=Nc1ccc(O)cc1	?	?	14.1µM*	89.1µM*	12.6µM*
Cc1ccc(Cc2c(C)nc3nc(SCC(=O)NCCC(C)C)nn3c2C)cc1	0.4%	/	9.9%	-5.5%	-11.3%
COc1ccc(C2C(C(=O)Nc3cccnc3)=C(C)Nc3nc(-c4ccc(OC)c(OC)c4)nn32)cc1 (configuration not stated)	?	/	-7.8%	4.9%	-16.2%
CCN(c1cc(C)cc(C)c1)S(=O)(=O)c1nnc(NC(=O)c2cccs2)s1	-27.6%	/	89.1µM*	-16.4%	24.9%
O=C(NNc1nc2c(F)cccc2s1)c1cc(=O)c2ccccc2o1	?	-18.3%	?	-17.8%	22.4µM*
CC1(C)CC(=O)C(C(=O)/C=C/c2ccco2)C(=O)C1	11.2µM*	-96.5%	-8.5%	-5.2%	10.4%
CCSC1=N/C(=C\c2ccc(-c3ccccc3[N+](=O)[O-])o2)C(=O)S1	-16.1%	-26.0%	-4.6%	0.7%	5.7%
Cc1cc(NS(=O)(=O)c2ccc(NC(=O)Cc3cccs3)cc2)no1	?	?	-17.4%	-6.7%	-8.5%
O=C(O)c1ccccc1NS(=O)(=O)c1cccc(-n2sc3ccccc3c2=O)c1	?	/	50.1µM*	-34.6%	25.1µM*
CCOC(=O)c1c(-c2ccc(C)cc2)csc1NC(=O)/C(C#N)=C/c1ccc(O)c(OC)c1	4.5%	-13.5%	28.2µM*	-31.5%	?
O=C(CSc1nc(O)cc(=O)n1-c1ccccc1)Nc1nc2ccccc2s1	?	/	-7.1%	?	11.2µM*
Cc1ccccc1NC(=O)NC1(C(=O)N2CCOCC2)CCCCC1	-2.1%	0.9%	-9.5%	-5.8%	-1.0%
COc1cc(C(=O)O)ccc1OC(C)=O	23.9%	4.1%	-2.6%	-3.2%	89.1µM*
COc1cc([N+](=O)[O-])ccc1NC(=O)Nc1cnccn1	25.2%	/	79.4µM*	10.2%	-3.9%
COc1ccc(NC(=O)c2cc3c(C)nn(-c4ccccc4)c3s2)c(OC)c1	20.6%	/	-12.9%	7.5%	14.2%
O=C(NCc1ccco1)c1ccc(S(=O)(=O)N2CCOCC2)cc1	35.5µM*	35.5µM*	?	?	15.8µM*
CCOc1ccc(NC(=S)Nc2ccc3nsnc3c2)cc1	?	-20.4%	22.4µM*	-3.7%	10µM*

Compound activity deposited in PubChem by National Center for Advancing Translational Sciences (NCATS).
